One test concerns CHO. Kind of test: % viability of CHO cells (MTT); higher = less toxic. The note with it: 48 h. The gist of the method:
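CHO cells seeded at 10^6 cells/well were exposed to compound at 2 or 20 µM for 48 h. Survival, as percent of untreated cells, was measured with the colorimetric tetrazolium (MTT) assay.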

In a further test the test system is HepG2-A16-CD81. As to the kind of experiment: % inhibition of HepG2 viability (CellTiter-Glo); higher = more toxic. The note with it: 5 µM.
Test [1] concerns Plasmodium falciparum NF54 stage IV/V gametocytes. Kind of test: % inhibition of gametocyte viability (PrestoBlue); higher = more inhibition. The note with it: 48 h. The gist of the method:
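Compound was tested at 1 or 5 µM against Stage IV/V NF54 gametocytes plated at 100 µL/well (2% gametocytaemia, 5% haematocrit). After 48 h of stationary, hypoxic incubation at 37 °C, 10 µL PrestoBlue was added for 2 h before reading 612 nm fluorescence from 70 µL of transferred supernatant. Gametocyte viability inhibition, as a percentage, was scaled against vehicle and kill controls from a single run.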

Test [2] deals with Plasmodium falciparum NF54 asexual blood stage. Kind of test: % inhibition of asexual blood stage proliferation (pLDH); higher = more inhibition. The following applies: 72 h. The procedure, abridged: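 In 96-well plates, compound at 2 or 20 µM was added to Plasmodium falciparum NF54 ring-stage cultures (1% haematocrit, 2% parasitaemia). Plates were incubated for 72 h at 37 °C in 4% CO2, 3% O2 and 93% N2, and survival was then read at 620 nm using the parasite lactate dehydrogenase assay. Inhibition of asexual proliferation, expressed as a percentage, was normalised to controls.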

Test [3] deals with Plasmodium falciparum NF54 stage IV/V gametocytes. Kind of test: % inhibition of gametocyte viability (ATP bioluminescence); higher = more inhibition. The note with it: 24 h. The procedure, abridged: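 Density gradients were used to enrich stage IV/V NF54 gametocytes, which were then seeded into 96-well plates at 30,000 per well with compound at 1 or 5 µM. The plates were incubated at 37 °C for 24 h, and ATP was measured with the Promega BacTiter Glo bioluminescence system. Percent inhibition of gametocyte viability was normalised to the plate controls from a single run.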

Test [4] shares this test system. Kind of test: % inhibition of gametocyte viability (luciferase reporter); higher = more inhibition. The following applies: 48 h. The gist of the method: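 Compound at 1 or 5 µM was added to stage IV/V NF54-Pfs16-GFP-Luc gametocytes (2% gametocytaemia, 2% haematocrit) and incubated stationary and hypoxic at 37 °C for 48 h. A GloMax-Multi+ reader measured luminescence over 10 s integration on 30 µL lysate plus 30 µL Promega luciferin substrate. Percent inhibition values were normalised to controls within a single run.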
For orientation: Reporter assays use an easily measured gene product as a stand-in for the process of interest.

The subject of test [5] is Plasmodium berghei ANKA liver stage in HepG2-A16-CD81. Kind of test: % inhibition of liver stage parasite viability (luciferase); higher = more inhibition. The following applies: 5 µM; 48 h. The protocol:
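Single-concentration screen of the MMV Pandemic Response Box. P. falciparum NF54 asexual blood stages: pLDH assay, 72 h at 37 °C, 2 and 20 µM, n=2. Stage IV/V gametocytes (NF54): luciferase reporter (NF54-Pfs16-GFP-Luc, 48 h), ATP bioluminescence (24 h) and PrestoBlue (48 h) at 1 and 5 µM, n=1. P. berghei liver stage (luciferase in HepG2-A16-CD81, 48 h post infection) at 5 µM, n=4. All normalised to DMSO and kill controls as % inhibition.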

This is an account of results in the supplement of paper PMC7801607.
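Throughout, for % inhibition of HepG2 viability (CellTiter-Glo): HepG2-A16-CD81 hepatoma cells plated as in the liver-stage assay but without sporozoites, with DMSO wells as negative and 25 µM puromycin as positive control.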

Take `O=C1NC(=S)N/C1=C\c1cc(Br)cc(Br)c1O`: the “% viability of CHO cells” value came to 91.8% in the test on CHO (2 µM) and 63.5% in the test on CHO (20 µM). Moreover, in the test on HepG2-A16-CD81, the “% inhibition of HepG2 viability” value was -2.5%. The “% inhibition of gametocyte viability” value in test [1] (1 µM) is 1.86%; in test [1] (5 µM) it was less than 0%; in test [3] (1 µM), less than 0%; in test [3] (5 µM) it was less than 0%; in test [4] (1 µM) it was less than 0%; in test [4] (5 µM) it was less than 0%. For the same compound, the figures for the “% inhibition of asexual blood stage proliferation” value in test [2] (2 µM) and in test [2] (20 µM) were 10.8% and 17.1%, respectively.

Turning to `CC1(C)[C@H](C(=O)O)N2C(=O)C[C@H]2S1(=O)=O`, the “% inhibition of gametocyte viability” value in test [1] (1 µM), in test [1] (5 µM), in test [3] (1 µM), in test [3] (5 µM), in test [4] (1 µM) and in test [4] (5 µM) was less than 0% in each case. For the same compound, the “% inhibition of asexual blood stage proliferation” value is 11.2% in test [2] (2 µM) and 34.3% in test [2] (20 µM). Also, the “% inhibition of liver stage parasite viability” value in test [5] was determined as 20.3%.

With `O=S(=O)(Nc1ccc(O)cc1)c1cccc2cccnc12`, the figures for the “% viability of CHO cells” value in the test with CHO (2 µM) and with CHO (20 µM) were 91.3% and 104%, respectively. The “% inhibition of HepG2 viability” value in the test with HepG2-A16-CD81 was found to be 0.07%. Further, the “% inhibition of gametocyte viability” value in test [1] (1 µM), in test [1] (5 µM), in test [3] (1 µM), in test [3] (5 µM), in test [4] (1 µM) and in test [4] (5 µM) was less than 0% each time. The “% inhibition of asexual blood stage proliferation” value in test [2] (2 µM) was 28.2%; in test [2] (20 µM) it was 52.4%.

For `CCC[C@@H]1C[C@@H](C(=O)N[C@@H]([C@H]2O[C@H](SC)[C@H](O)[C@@H](O)[C@H]2O)[C@H](C)Cl)N(C)C1`, the “% viability of CHO cells” value in the test with CHO (2 µM) turned out to be 89.5%; in the test with CHO (20 µM), 103%. Also, the “% inhibition of HepG2 viability” value with HepG2-A16-CD81 was 5.96%. Further, the “% inhibition of gametocyte viability” value in test [1] (1 µM) was 10.3%; in test [1] (5 µM), 24.2%; in test [3] (1 µM), less than 0%; in test [3] (5 µM), 1.18%; in test [4] (1 µM) it was less than 0%; in test [4] (5 µM), less than 0%. Moreover, the “% inhibition of asexual blood stage proliferation” value in test [2] (2 µM) was determined as 72.9%; in test [2] (20 µM), 93.2%.

Regarding `NC(=O)c1cnccn1`, the “% viability of CHO cells” value worked out at 96% in the test with CHO (2 µM) and 75.7% in the test on CHO (20 µM). For the same compound, the “% inhibition of HepG2 viability” value with HepG2-A16-CD81 was -2.12%. The “% inhibition of gametocyte viability” value in test [1] (1 µM) was 9.19%; in test [1] (5 µM), 38.1%; in test [3] (1 µM), less than 0%; in test [3] (5 µM) it was less than 0%; in test [4] (1 µM), less than 0%; in test [4] (5 µM) it was 14.8%. Moreover, the “% inhibition of asexual blood stage proliferation” value in test [2] (2 µM) stood at 38.1%; in test [2] (20 µM), 70.3%.

Regarding `O=C(/C(=C/c1ccc(Cl)cc1Cl)n1ccnc1)c1ccc(Cl)cc1`, the “% viability of CHO cells” value worked out at 108% with CHO (2 µM) and 113% in the test on CHO (20 µM). Also, in the test on HepG2-A16-CD81, the “% inhibition of HepG2 viability” value was -2.24%. The “% inhibition of gametocyte viability” value in test [1] (1 µM) was found to be 38.5%; in test [1] (5 µM) it was 85.8%; in test [3] (1 µM) it was 40.3%; in test [3] (5 µM), 86.2%; in test [4] (1 µM) it was 80.5%; in test [4] (5 µM), 99.8%. In addition, the “% inhibition of asexual blood stage proliferation” value came to 56.2% in test [2] (2 µM) and 75.6% in test [2] (20 µM).

Consider `CCN(CC)CCCC(C)Nc1ccnc2cc(Cl)ccc12` (centres undefined), for which the “% viability of CHO cells” value is 95.9% with CHO (2 µM) and 76.9% in the test on CHO (20 µM). Moreover, the “% inhibition of HepG2 viability” value with HepG2-A16-CD81 was 8.97%. The “% inhibition of gametocyte viability” value in test [1] (1 µM) was 16.9%; in test [1] (5 µM) it was 6%; in test [3] (1 µM), less than 0%; in test [3] (5 µM), less than 0%; in test [4] (1 µM), 29.7%; in test [4] (5 µM), 5.51%. For the same compound, the “% inhibition of asexual blood stage proliferation” value was 85.8% in test [2] (2 µM) and 99.8% in test [2] (20 µM).

`COc1ccc(SCC(=O)N2c3ccccc3Sc3ccccc32)cc1`: the “% viability of CHO cells” value in the test with CHO (2 µM) turned out to be 91%; with CHO (20 µM) it was 110%. Moreover, the “% inhibition of HepG2 viability” value in the test on HepG2-A16-CD81 turned out to be 7.46%. In addition, the “% inhibition of gametocyte viability” value in test [1] (1 µM), in test [1] (5 µM), in test [3] (1 µM), in test [3] (5 µM), in test [4] (1 µM) and in test [4] (5 µM) was less than 0% in each case. Further, the “% inhibition of asexual blood stage proliferation” value in test [2] (2 µM) came to 0.401%; in test [2] (20 µM), 35.5%.

For the compound `O=[N+]([O-])c1cn2c(n1)OC[C@@H](OCc1ccc(OC(F)(F)F)cc1)C2`, the “% viability of CHO cells” value in the test on CHO (2 µM) came to 92.7%; with CHO (20 µM), 84.4%. Further, the “% inhibition of HepG2 viability” value in the test with HepG2-A16-CD81 stood at 10.7%. In addition, the “% inhibition of gametocyte viability” value in test [1] (1 µM) was less than 0%; in test [1] (5 µM), less than 0%; in test [3] (1 µM), less than 0%; in test [3] (5 µM) it was less than 0%; in test [4] (1 µM), less than 0%; in test [4] (5 µM) it was 3.32%. For the same compound, the “% inhibition of asexual blood stage proliferation” value in test [2] (2 µM) was determined as 0.354%; in test [2] (20 µM), 10.1%.

With `O=C(CSc1nnc(Br)n1-c1ccc(C2CC2)c2ccccc12)Nc1ccc(C(=O)O)cc1Cl`, the “% viability of CHO cells” value came out at 98.5% in the test on CHO (2 µM) and 61.4% in the test on CHO (20 µM). Moreover, in the test with HepG2-A16-CD81, the “% inhibition of HepG2 viability” value was -1.62%. For the same compound, the “% inhibition of gametocyte viability” value in test [1] (1 µM) is 15.4%; in test [1] (5 µM) it was 20.5%; in test [3] (1 µM), less than 0%; in test [3] (5 µM) it was less than 0%; in test [4] (1 µM) it was less than 0%; in test [4] (5 µM), less than 0%. The “% inhibition of asexual blood stage proliferation” value in test [2] (2 µM) amounted to 3.71%; in test [2] (20 µM), 46.7%.

`NC(=O)C(c1ccccc1)(c1ccccc1)[C@H]1CCCN(CCc2ccc3c(c2)CCO3)C1`: the “% viability of CHO cells” value with CHO (2 µM) is 91.2%; in the test on CHO (20 µM), -0.304%. The “% inhibition of HepG2 viability” value with HepG2-A16-CD81 was determined as 1.31%. Besides, the “% inhibition of gametocyte viability” value in test [1] (1 µM) was 33.7%; in test [1] (5 µM), 14%; in test [3] (1 µM), less than 0%; in test [3] (5 µM), less than 0%; in test [4] (1 µM), 12%; in test [4] (5 µM) it was less than 0%. The “% inhibition of asexual blood stage proliferation” value in test [2] (2 µM) was -5.36%; in test [2] (20 µM) it was 68.4%.
